Measurements taken from PubChem BioAssay (NCI).
About 83,000 compounds went through this panel and 20% of them were active in at least one assay; those are over-represented in the sample as a whole.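 A percent growth of 40 corresponds to 60% growth inhibition; 0 means no net growth; -100 means all cells died. Active threshold: below 10.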 The source made the active and inactive calls.

What was measured:
Assay in all cases: NCI-60 one-dose screen, 48 h (100 = growth as untreated, 0 = no growth, -100 = all killed)
Conditions in all cases: 10 µM unless noted
DU-145 prostate = tested on: DU-145 prostate
K-562 leukemia = tested on: K-562 leukemia
MALME-3M melanoma = tested on: MALME-3M melanoma
MDA-MB-231 breast = tested on: MDA-MB-231 breast
RXF 393 renal = tested on: RXF 393 renal
SF-268 CNS = tested on: SF-268 CNS
SF-295 CNS = tested on: SF-295 CNS
SF-539 CNS = tested on: SF-539 CNS
UACC-257 melanoma = tested on: UACC-257 melanoma
M14 melanoma = tested on: M14 melanoma
HCT-15 colon = tested on: HCT-15 colon
HT29 colon = tested on: HT29 colon
SNB-75 CNS = tested on: SNB-75 CNS
SNB-19 CNS = tested on: SNB-19 CNS
U251 CNS = tested on: U251 CNS
SK-MEL-5 melanoma = tested on: SK-MEL-5 melanoma
UACC-62 melanoma = tested on: UACC-62 melanoma
LOX IMVI melanoma = tested on: LOX IMVI melanoma
SK-MEL-28 melanoma = tested on: SK-MEL-28 melanoma
PC-3 prostate = tested on: PC-3 prostate

Measured: growth

CCCCCOc1ccc(/C=N/Nc2cc(C)nc3ccc(Br)cc23)cc1
active: DU-145 prostate 0.579% | K-562 leukemia -19.6% | MALME-3M melanoma -35.9% | MDA-MB-231 breast -51.4% | RXF 393 renal -82.9% | SF-295 CNS -84.8% | SF-539 CNS -83.7% | HCT-15 colon -91.4% | HT29 colon 4.52% | U251 CNS -65% | LOX IMVI melanoma -92.9% | SK-MEL-28 melanoma -74.3%
inactive: SF-268 CNS 87.2% | UACC-257 melanoma 102% | M14 melanoma 15.5% | SNB-75 CNS 85.5% | SNB-19 CNS 43.2% | SK-MEL-5 melanoma 89.1% | UACC-62 melanoma 93.2%

C#CC(=O)Nc1cccc(Nc2nc3c(c(NCc4ccccc4)n2)CCCC3)c1
active: DU-145 prostate -85.1% | K-562 leukemia -22.3% | MALME-3M melanoma -64.1% | MDA-MB-231 breast -71.7% | RXF 393 renal -99.5% | SF-268 CNS -78.5% | SF-295 CNS -84% | SF-539 CNS -90.7% | UACC-257 melanoma -90.6% | M14 melanoma -88.2% | HCT-15 colon -64.8% | HT29 colon -29.1% | SNB-75 CNS -29.3% | SNB-19 CNS -79.4% | U251 CNS -86.8% | SK-MEL-5 melanoma -89.2% | UACC-62 melanoma -77.9% | LOX IMVI melanoma -87.2% | SK-MEL-28 melanoma -84.6%

COc1ccc(-n2cc(-c3cc(OC)c(OC)c(OC)c3)n(C(C)=O)c2=O)cc1
active: SK-MEL-5 melanoma 6.54%
inactive: DU-145 prostate 109% | K-562 leukemia 92.9% | MALME-3M melanoma 79.4% | MDA-MB-231 breast 86.4% | RXF 393 renal 111% | SF-268 CNS 94.7% | SF-295 CNS 82.1% | SF-539 CNS 90.2% | UACC-257 melanoma 90.3% | M14 melanoma 111% | HCT-15 colon 94.9% | HT29 colon 108% | SNB-75 CNS 69.5% | SNB-19 CNS 86.1% | U251 CNS 88.2% | UACC-62 melanoma 84.1% | LOX IMVI melanoma 94% | SK-MEL-28 melanoma 115%

CCNC(=S)NNC(=O)c1cc2ccc1CCc1ccc(cc1)CC2
inactive: DU-145 prostate 103% | K-562 leukemia 100% | MALME-3M melanoma 101% | MDA-MB-231 breast 100% | RXF 393 renal 109% | SF-268 CNS 95.4% | SF-295 CNS 93.2% | SF-539 CNS 101% | UACC-257 melanoma 109% | M14 melanoma 95% | HCT-15 colon 96.7% | HT29 colon 104% | SNB-75 CNS 89.8% | SNB-19 CNS 100% | U251 CNS 101% | SK-MEL-5 melanoma 96.7% | UACC-62 melanoma 93.4% | LOX IMVI melanoma 102% | SK-MEL-28 melanoma 101%

Cc1[nH]c(C(=O)Nc2ccccc2OCc2cccc(C(=O)NCCN)c2)c(Cl)c1Cl
inactive: DU-145 prostate 100% | MALME-3M melanoma 58.4% | MDA-MB-231 breast 76.8% | RXF 393 renal 65.2% | SF-268 CNS 67.9% | SF-295 CNS 87.8% | SF-539 CNS 84.9% | UACC-257 melanoma 104% | M14 melanoma 87.8% | HCT-15 colon 86.3% | HT29 colon 38.2% | SNB-75 CNS 86.2% | SNB-19 CNS 58.3% | SK-MEL-5 melanoma 95.3% | UACC-62 melanoma 92.6% | SK-MEL-28 melanoma 84.3%
active: K-562 leukemia -47.5% | U251 CNS 4.71% | LOX IMVI melanoma -48.1%

Cc1ccc(C(=O)Nc2ccccc2C(=O)N/N=C(\c2ccccc2)c2ccccn2)cc1
active: SF-539 CNS 8.97% | UACC-257 melanoma 8.34% | M14 melanoma -38.9% | SK-MEL-5 melanoma -4.18% | UACC-62 melanoma 5.33% | LOX IMVI melanoma 5.79%
inactive: DU-145 prostate 22.7% | K-562 leukemia 19.9% | MALME-3M melanoma 37.9% | MDA-MB-231 breast 34.4% | RXF 393 renal 40.4% | SF-268 CNS 20.2% | SF-295 CNS 23% | HCT-15 colon 29.1% | HT29 colon 24.9% | SNB-75 CNS 22.1% | SNB-19 CNS 26.2% | U251 CNS 22.6% | SK-MEL-28 melanoma 32.4%

COc1cccc(C(Cc2ccccc2)Nc2ccccc2)c1OC (centres undefined)
inactive: DU-145 prostate 109% | K-562 leukemia 90.4% | MALME-3M melanoma 98.9% | MDA-MB-231 breast 97.4% | RXF 393 renal 109% | SF-268 CNS 101% | SF-295 CNS 99.6% | SF-539 CNS 104% | UACC-257 melanoma 91% | M14 melanoma 97.2% | HCT-15 colon 91.3% | HT29 colon 73% | SNB-75 CNS 90.1% | SNB-19 CNS 104% | U251 CNS 89.8% | PC-3 prostate 83.2% | UACC-62 melanoma 88.7% | LOX IMVI melanoma 98.1% | SK-MEL-28 melanoma 107%

CC(C)C1C2=C(NCCN1C(=O)Cc1ccccc1)C(C)(C)N(Cc1ccccc1)C2=O (centres undefined)
inactive: DU-145 prostate 104% | K-562 leukemia 96.5% | MALME-3M melanoma 98.3% | MDA-MB-231 breast 98.2% | RXF 393 renal 98.3% | SF-268 CNS 102% | SF-295 CNS 99.5% | SF-539 CNS 107% | UACC-257 melanoma 96.7% | M14 melanoma 103% | HCT-15 colon 95.4% | HT29 colon 109% | SNB-75 CNS 85.3% | SNB-19 CNS 96.8% | U251 CNS 103% | PC-3 prostate 93.2% | UACC-62 melanoma 92.4% | LOX IMVI melanoma 101% | SK-MEL-28 melanoma 104%

COC(=O)CCCCCCCCC1(C)C=CC(C(C)O)=CC1 (centres undefined)
inactive: DU-145 prostate 110% | K-562 leukemia 84.5% | MALME-3M melanoma 105% | MDA-MB-231 breast 110% | RXF 393 renal 107% | SF-268 CNS 105% | SF-295 CNS 109% | SF-539 CNS 112% | UACC-257 melanoma 108% | M14 melanoma 110% | HCT-15 colon 105% | HT29 colon 99.9% | SNB-75 CNS 106% | SNB-19 CNS 107% | PC-3 prostate 97.6% | SK-MEL-5 melanoma 99% | UACC-62 melanoma 107% | LOX IMVI melanoma 96.7% | SK-MEL-28 melanoma 119%

CC(C)(C#N)N1CCN(c2ccccc2Cl)CC1
inactive: DU-145 prostate 105% | K-562 leukemia 96.4% | MALME-3M melanoma 91.2% | MDA-MB-231 breast 110% | RXF 393 renal 118% | SF-268 CNS 101% | SF-295 CNS 97.2% | SF-539 CNS 96.8% | UACC-257 melanoma 92.1% | M14 melanoma 99.2% | HCT-15 colon 103% | HT29 colon 96.4% | SNB-75 CNS 102% | SNB-19 CNS 118% | U251 CNS 102% | SK-MEL-5 melanoma 114% | LOX IMVI melanoma 87.3% | SK-MEL-28 melanoma 112%

COc1ccc(/C(C)=N/NC(=O)CSc2nc3ccccc3c(=O)n2Cc2ccc(S(N)(=O)=O)cc2)c(OC)c1
inactive: DU-145 prostate 108% | K-562 leukemia 94.9% | MALME-3M melanoma 102% | MDA-MB-231 breast 96.2% | RXF 393 renal 102% | SF-268 CNS 91.8% | SF-295 CNS 98.7% | SF-539 CNS 100% | UACC-257 melanoma 107% | M14 melanoma 104% | HCT-15 colon 96.2% | HT29 colon 111% | SNB-75 CNS 82.9% | SNB-19 CNS 95.5% | PC-3 prostate 97.1% | SK-MEL-5 melanoma 98% | UACC-62 melanoma 96.9% | LOX IMVI melanoma 94.2%

COc1ccc(/C=C\c2nc3ccccc3s2)cc1OP(=O)(O)O
inactive: DU-145 prostate 29.1% | K-562 leukemia 10.4% | MALME-3M melanoma 71.3% | MDA-MB-231 breast 49.2% | SF-268 CNS 60.2% | SF-295 CNS 40.8% | UACC-257 melanoma 83.1% | M14 melanoma 25.5% | HCT-15 colon 30% | HT29 colon 104% | SNB-19 CNS 28.8% | U251 CNS 32.6% | SK-MEL-5 melanoma 21.8% | UACC-62 melanoma 41.5% | LOX IMVI melanoma 41.5% | SK-MEL-28 melanoma 67.4%
active: RXF 393 renal 2.73% | SF-539 CNS -10.2% | SNB-75 CNS -2.05%

O=C(Cc1ccc(/C=C/C(=O)c2ncc[nH]2)cc1)Nc1ccc(C(F)(F)F)cc1
active: K-562 leukemia 4.21% | SF-539 CNS -10.1% | HCT-15 colon -51.6% | HT29 colon -32.5% | U251 CNS -88.8% | LOX IMVI melanoma -80%
inactive: DU-145 prostate 16.5% | MALME-3M melanoma 86.2% | MDA-MB-231 breast 32.5% | RXF 393 renal 34% | SF-268 CNS 14.4% | SF-295 CNS 22.9% | UACC-257 melanoma 82.1% | M14 melanoma 25.1% | SNB-75 CNS 43.6% | SNB-19 CNS 15.3% | SK-MEL-5 melanoma 47.7% | UACC-62 melanoma 46.5% | SK-MEL-28 melanoma 67.3%

Nc1ccccc1NC(=O)c1ccc(CN2CCC/C(=C\c3cccc(Cl)c3)C2=O)cc1
active: DU-145 prostate 8.37% | K-562 leukemia 4.21% | MDA-MB-231 breast -2.78% | SF-268 CNS 3.92% | SF-539 CNS 5.47% | HT29 colon 1.41% | SK-MEL-5 melanoma -41.9% | LOX IMVI melanoma 9.7%
inactive: MALME-3M melanoma 63.7% | RXF 393 renal 20.6% | SF-295 CNS 25.5% | UACC-257 melanoma 37.7% | M14 melanoma 24% | HCT-15 colon 15.4% | SNB-75 CNS 16.5% | SNB-19 CNS 24.3% | PC-3 prostate 17.7% | UACC-62 melanoma 27.1%

CNC(=O)NCC1OC(n2cnc3c(NC(=O)Nc4ccccc4)ncnc32)C(O[Si](C)(C)C(C)(C)C)C1O[Si](C)(C)C(C)(C)C (centres undefined)
active: RXF 393 renal -37% | HT29 colon -67.7%
inactive: DU-145 prostate 52.2% | K-562 leukemia 34.5% | MALME-3M melanoma 48.9% | MDA-MB-231 breast 37.7% | SF-268 CNS 36% | SF-295 CNS 45.1% | SF-539 CNS 33.4% | UACC-257 melanoma 42.8% | M14 melanoma 33% | HCT-15 colon 21.3% | SNB-75 CNS 45.8% | SNB-19 CNS 76.1% | U251 CNS 17.2% | SK-MEL-5 melanoma 48.2% | LOX IMVI melanoma 13.3%

CC(C)(C)OC(=O)N1CCN(c2ccc(N)cc2)C(=O)C1
inactive: DU-145 prostate 115% | K-562 leukemia 99.9% | MALME-3M melanoma 106% | MDA-MB-231 breast 98.8% | RXF 393 renal 110% | SF-268 CNS 103% | SF-295 CNS 98.2% | SF-539 CNS 107% | UACC-257 melanoma 107% | M14 melanoma 101% | HCT-15 colon 100% | HT29 colon 117% | SNB-75 CNS 87% | SNB-19 CNS 99.9% | U251 CNS 107% | PC-3 prostate 109% | UACC-62 melanoma 98.1% | LOX IMVI melanoma 99.1% | SK-MEL-28 melanoma 104%
